# Test results: article PMC7819943, “Rice protein-binding microarrays: a tool to detect cis-acting elements near promoter regions in rice”
# Whole data set: some 39,000 sequences, median “fluorescence intensity (a.u.)” near 4,300, cut for the highest 2% near 39,000. The sample as a whole holds a higher share of the highest values than the screen did.
# Target: T1, OsSMF1 (Oryza sativa, UniProt Q6ZLB0 1-436)
# T1 sequence: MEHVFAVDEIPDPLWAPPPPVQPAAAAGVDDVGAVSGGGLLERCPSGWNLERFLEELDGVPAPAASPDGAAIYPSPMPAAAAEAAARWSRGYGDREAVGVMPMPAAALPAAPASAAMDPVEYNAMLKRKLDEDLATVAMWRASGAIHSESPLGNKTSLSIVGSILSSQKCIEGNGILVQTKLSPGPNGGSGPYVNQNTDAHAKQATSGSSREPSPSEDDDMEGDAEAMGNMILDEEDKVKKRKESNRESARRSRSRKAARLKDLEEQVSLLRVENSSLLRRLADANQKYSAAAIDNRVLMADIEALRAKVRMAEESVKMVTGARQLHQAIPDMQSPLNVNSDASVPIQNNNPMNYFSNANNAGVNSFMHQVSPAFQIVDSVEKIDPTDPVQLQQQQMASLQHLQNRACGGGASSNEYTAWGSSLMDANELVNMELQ
# Assay: protein-binding microarray (RPBM); PBS, 2% BSA, 51.3 ng/ul salmon testes DNA, 50 uM zinc acetate, 200 nM TF, 25 C, 1 h; high values mean tight binding
# Details: protein: recombinant; tags: N-terminal polyhistidine and DsRed monomer fusion (pET32a); chain copies: 2; label: CyDye5-dUTP incorporated in the synthesized complementary strand; 3' TTTTT single-stranded linker to array surface; dsDNA, one strand shown
# Method in brief: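 Transcription factors were made in E. coli BL21-CodonPlus as N-terminal fusions to a polyhistidine tag and DsRed, then purified on Ni–NTA. After primer extension with Cy5-dUTP and blocking with 2% BSA, a custom Agilent array was exposed for 1 h at 25 °C to 200 nM protein in PBS, 2% BSA, salmon testes DNA and 50 µM zinc acetate. Washed arrays were scanned on an Axon 4000B, and the binding signal is per-feature fluorescence intensity in arbitrary units.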
row,Sequence,binding signal
1,TATGAAATATCCCATCCTATCATAGATTATTATATTACGACGGAGTCACCTAGTGCAG,26400 fluorescence intensity (a.u.)
2,CCACTGGACCATAACTGGGCCCAGCACACAGAAACAAATCCGGAGTCACCTAGTGCAG,44700 fluorescence intensity (a.u.)
3,CGCTCCTCGCCGCCTTGAACCTCACAGCGAAACCTGATCACGGAGTCACCTAGTGCAG,3270 fluorescence intensity (a.u.)
4,CAGGCCAGAACAACTGCTCGGCCCGATAGGAGGGCCTACTCGGAGTCACCTAGTGCAG,55800 fluorescence intensity (a.u.)
5,CTTTCTTTCTTTCTTTGTGCCCAACTCTGACACGACTCACCGGAGTCACCTAGTGCAG,5180 fluorescence intensity (a.u.)
6,AGCGAGAGAAGATGCTGACGTGGCATCATGACATGTGGGGCGGAGTCACCTAGTGCAG,19300 fluorescence intensity (a.u.)
7,AAGGTGAGGTTGGTCAACATTTGTCATCAAATTTTGATCACGGAGTCACCTAGTGCAG,3400 fluorescence intensity (a.u.)
8,ACGGGCACGACGACCGTCGTGCTCACGGCCGCCGACGTCGCGGAGTCACCTAGTGCAG,4140 fluorescence intensity (a.u.)
9,TGCGGATCTAATTGCCACGTAAGCGCCACGACAATGACACCGGAGTCACCTAGTGCAG,16800 fluorescence intensity (a.u.)
10,ACGTACGTGTGCGTATCCGACAAGTCCCACGACGTGGCAACGGAGTCACCTAGTGCAG,4960 fluorescence intensity (a.u.)
11,GCCCACAAGCGCTCGGCTCGAAACGCCACGTCACCACGCTCGGAGTCACCTAGTGCAG,43800 fluorescence intensity (a.u.)
12,ATCAACGTATCTAAACCGGATGGAAACACGTATCTAAACACGGAGTCACCTAGTGCAG,6180 fluorescence intensity (a.u.)
13,AGCTCACCGCATTGTAAAGGCCCTTACTAATCTTAGCAAGCGGAGTCACCTAGTGCAG,40300 fluorescence intensity (a.u.)
14,TTCATGCGCCCACATGACGTAGTGAATTAGTGGACTATGTCGGAGTCACCTAGTGCAG,4570 fluorescence intensity (a.u.)
15,TCTGTTTAGTTACATCACTGATGGTCTTGATTTCGCAGTGCGGAGTCACCTAGTGCAG,4040 fluorescence intensity (a.u.)
16,CTGACGACCCGGATCAACCATTGGCAGCAGCTCCTGTACACGGAGTCACCTAGTGCAG,3580 fluorescence intensity (a.u.)
17,CACCGCTACCTACGTTGTCGCCACCCACGTCAATAATCCTCGGAGTCACCTAGTGCAG,6310 fluorescence intensity (a.u.)
18,TTTAGAATACTGCTCATACGTCAGTAACAAAGTCACACGACGGAGTCACCTAGTGCAG,3880 fluorescence intensity (a.u.)
19,CATAGTTGACTTCCAAGGCAAGACAGATGAGATATGCATTCGGAGTCACCTAGTGCAG,45500 fluorescence intensity (a.u.)
20,TGATTGTTTAACCAAAATATATGCAATTGACTAAGCAAAACGGAGTCACCTAGTGCAG,3220 fluorescence intensity (a.u.)
21,CGGCGAAGTAGCAAGGGTTGAGTCTGCATCATCAACCAATCGGAGTCACCTAGTGCAG,3370 fluorescence intensity (a.u.)
22,GGTGTGTGTATGTGTTTATATGGTGAGTGTACACACGTTGCGGAGTCACCTAGTGCAG,3150 fluorescence intensity (a.u.)

row,Sequence,binding signal
1,CTTCCTTTGATAATATAATATATAGATAAATTCTCTAAGACGGAGTCACCTAGTGCAG,3200 fluorescence intensity (a.u.)
2,TCCTTTCGTTATCTGTACGGCAGTGACGTCCACGACTCGACGGAGTCACCTAGTGCAG,4340 fluorescence intensity (a.u.)
3,CGGACTGAGCTGCCTCGCCCGCCTCCGAGCAGTTGGGGAACGGAGTCACCTAGTGCAG,40900 fluorescence intensity (a.u.)
4,TTCACTCGAGGAGGCGGCGGAGGCAGTCCACGTCAGCAACCGGAGTCACCTAGTGCAG,39000 fluorescence intensity (a.u.)
5,ATAATGAACAATTTCTTTCCAAGCTACATGTAGACCAGAGCGGAGTCACCTAGTGCAG,40100 fluorescence intensity (a.u.)
6,GACTACGCGTACGCCACGCCACAACGCTTCTCGCTCTCCCCGGAGTCACCTAGTGCAG,4510 fluorescence intensity (a.u.)
7,GAGGACAGATCAAATGATTTTAATGACGAAACATGTGCTTCGGAGTCACCTAGTGCAG,4096 fluorescence intensity (a.u.)
8,CCTAAATAAGCTAGCAAAATAGCCAATGCCAGCCAATATTCGGAGTCACCTAGTGCAG,28300 fluorescence intensity (a.u.)
9,TGGTGGTGGAAATTTTGGAAATCGTGAGGGCTACACATACCGGAGTCACCTAGTGCAG,3550 fluorescence intensity (a.u.)
10,ATGTGATGCATGATGATTAGATATGCTTGCATGTTAATTTCGGAGTCACCTAGTGCAG,3160 fluorescence intensity (a.u.)
11,CCTTCCAACATGTTTATTATGCATGAGATGTGTGCAACGACGGAGTCACCTAGTGCAG,3360 fluorescence intensity (a.u.)
12,TTAACAGTTGGTTACTAGTCCTAATTAATTCAGTAGCAATCGGAGTCACCTAGTGCAG,4700 fluorescence intensity (a.u.)
13,CGGAGTGGCCAGCGTGGTGACAAGCGCGACGTGGCGGCTTCGGAGTCACCTAGTGCAG,6830 fluorescence intensity (a.u.)
14,CTCGAGAGTTATTTATTATTTATATTTCCAAAGGTTTGACCGGAGTCACCTAGTGCAG,25900 fluorescence intensity (a.u.)
15,TAGCGCGGCTGCACAGTACAGTCCGACGTCACAGCTCACTCGGAGTCACCTAGTGCAG,49200 fluorescence intensity (a.u.)
16,TCTAACCCCGCCTGCAGATCCGCTCCATCGATTCCCTCCCCGGAGTCACCTAGTGCAG,31700 fluorescence intensity (a.u.)
17,TTTGATCACCGGTCCGGTCTTAATAACTATGTGGCAGACGCGGAGTCACCTAGTGCAG,3660 fluorescence intensity (a.u.)
18,CTAAAACCACATATAAGGAGTGTCCTGTAGCAAAATTTCCCGGAGTCACCTAGTGCAG,4200 fluorescence intensity (a.u.)
19,ATTTAATGTTGTCCTAGCTAGATCCATCCAAGGCTCCAAACGGAGTCACCTAGTGCAG,3590 fluorescence intensity (a.u.)
20,TATCAAAATCCACTGCAACATTTAATACATACATAGTGAACGGAGTCACCTAGTGCAG,21300 fluorescence intensity (a.u.)
21,CGGAGGGATTCGATTTGGAAGGAATTGGATTCGGAGTTGACGGAGTCACCTAGTGCAG,33200 fluorescence intensity (a.u.)
22,AGACCGCTCGCGCGTACGTGACGCGATCGGGCAGCGCGGGCGGAGTCACCTAGTGCAG,4060 fluorescence intensity (a.u.)
